Experimental data from publication PMC5540273 (PLoS ONE, 2017).

Tests used:
Settings in all cases: concentration: 1 μM, replicates: in singlicate; n = 1
[1] = system: TRPM6
[2] = system: TSSK1B
[3] = system: TSSK3
[4] = system: TTK
[5] = system: TXK
[6] = system: TYK2(JH1domain-catalytic)
[7] = system: TYK2(JH2domain-pseudokinase)
[8] = system: TYRO3
[9] = system: ULK1
[10] = system: ULK2
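Note: KINOMEscan kinase panel screen.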

Row | SMILES | %Inh [1] [%] | %Inh [2] [%] | %Inh [3] [%] | %Inh [4] [%] | %Inh [5] [%] | %Inh [6] [%] | %Inh [7] [%] | %Inh [8] [%] | %Inh [9] [%] | %Inh [10] [%]
1 | COc1ccc(-n2cnc3c(N)ncnc32)cc1 [SKF-97236] | 66 | 11 | 0 | 28 | 12 | 11 | 24 | 0 | 21 | 10
2 | Cc1nnc(-c2ccc(C)c(-c3ccc(C(=O)O)cc3)c2)o1 [GW608005] | 1 | 10 | 0 | 12 | 0 | 15 | 8 | 0 | 8 | 0
3 | CCS(=O)(=O)c1ccc(OC)c(Nc2ncc(-c3ccc(F)cc3)o2)c1.Cl [GW591947] | 4 | 10 | 13 | 0 | 0 | 1 | 0 | 4 | 0 | 0
4 | Cl.NS(=O)(=O)c1cccc(Nc2cc(-c3ccc(F)cc3)n[nH]2)c1 [GW824645] | 0 | 0 | 0 | 0 | 0 | 0 | 9 | 0 | 15 | 47
5 | COc1cc2nccc(Nc3ccc(OCc4ccc(NC(C)=O)cc4)cc3)c2cc1OC.Cl [GW440135] | 3 | 0 | 26 | 0 | 6 | 9 | 5 | 0 | 0 | 0
6 | Cc1c(Cn2c(C)nn3c(=O)cc(N4CCO[C@H](C)C4)nc23)cccc1C(F)(F)F [GSK2373690] | 0 | 0 | 14 | 0 | 3 | 0 | 0 | 22 | 14 | 0
7 | COc1cc(OC)cc(-c2cc3cnc(N)nc3nc2NC(=O)NC(C)(C)C)c1 | 0 | 9 | 0 | 0 | 19 | 0 | 3 | 100 | 0 | 0
8 | Nc1n[nH]c2nnc(-c3ccccc3)c(-c3ccccc3)c12 [GW554060] | 0 | 13 | 20 | 0 | 12 | 34 | 55 | 10 | 27 | 8
9 | Cl.c1ccc(Cn2cnc3cc(Nc4ncnc5ccccc45)ccc32)cc1 [GW272142] | 0 | 12 | 10 | 0 | 0 | 13 | 21 | 0 | 7 | 0
10 | Fc1cccc(CSc2nnc(-c3ccc4c(c3)CCO4)o2)c1 | 0 | 0 | 2 | 2 | 0 | 4 | 12 | 0 | 0 | 9
11 | COc1cccc(-n2cnc3c(N)ncnc32)c1 [SKF-97416] | 65 | 0 | 21 | 44 | 11 | 83 | 40 | 0 | 45 | 39
12 | CCc1nc(-c2cccc(C)c2)c(-c2ccncc2)s1 | 0 | 0 | 0 | 0 | 0 | 0 | 25 | 0 | 0 | 0
13 | CCn1c(-c2nonc2N)nc2ccccc21 [SB-693162/GW549034] | 0 | 0 | 0 | 29 | 12 | 0 | 25 | 0 | 40 | 31
14 | CCC(=O)c1c(-c2ccccc2)c2cc(Cl)ccc2c(=O)n1Cc1cc(C(=O)NC2CC2)n(C)n1 | 0 | 0 | 0 | 15 | 24 | 8 | 1 | 0 | 0 | 6
15 | COc1ccc(Nc2nccc(N3CCC(NS(=O)(=O)c4ccc(NC(C)=O)cc4)C3)n2)cc1 (centres unmarked) [GSK1379729] | 0 | 0 | 21 | 7 | 35 | 93.8 | 0 | 23 | 26 | 0
16 | CCCNC(=O)Nc1ccc(Oc2ncnc3ccn(C)c23)cc1 | 0 | 0 | 0 | 0 | 0 | 13 | 22 | 0 | 14 | 10
17 | CCC(=O)c1c(-c2ccccc2)c2cc(Cl)ccc2c(=O)n1Cc1ccc(C(=O)O)cc1 | 0 | 0 | 0 | 0 | 0 | 0 | 0 | 0 | 0 | 2
